Data on 40 compounds can be found in PubChem BioAssay (Tox21).

The structures appear in SMILES notation. Where “and” joins values, the source holds several entries; their conditions need not be identical. Equal values may be shown once. Results filed as inconclusive are left out. Where a call stands in place of a potency, no number is given. Some structures have more than one record in an assay (separate samples or runs), and their calls can disagree. Calls of active or inactive are those of the source. The call rests on the fitted dose curve; in most records, active means well fitted cell-killing curve with a large enough effect in the repeat runs; inconclusive means weak or mixed curves, or effect the other way; inactive means no such curve, though single readings can be large or run the other way.
Potency means the concentration at half of the fitted maximal effect.

This test in a line: qHTS assay to identify small molecule antagonists of the thyroid receptor (TR) signaling pathway - cell viability counter screen (AID 743064). Further: nearly all actives have a fitted effect of over 50% in size. The note with it: GH3.TRE-Luc viability, CellTiter-Fluor, 24 h; series mostly up to 70.3 µM. An excerpt:
National Center for Advancing Translational Sciences [NCATS]
NIH Chemical Genomics Center [NCGC]
U.S. Environmental Protection Agency [EPA]
National Institutes of Environmental Health Sciences [NIEHS]
National Toxicology Program [NTP]
U.S. Food and Drug Administration [FDA]
Thyroid receptor (TR), a nuclear hormone receptor, plays an important role in development, proliferation, differentiation, metabolism, brain function, and cardiovascular system. […] To profile the Tox21 10K compound library in TR signaling, a cell-based GH3-TRE-Luc assay (GH3.TRE-Luc cell line, developed by the laboratory of Dr. Albertinka J. Murk, Wageningen University) was used to measure the inhibition of TR. GH3 (rat pituitary tumor) cells stably expressing a TR activity sensor consisting of two TR response elements and a luciferase reporter gene. The cytotoxicity of the Tox21 compound library against the GH3.TRE-Luc cell line was tested in parallel by measuring the cell viability using CellTiter-Fluor assay (Promega, Madison, WI) in the same wells.
Tox21 Assay Protocol Summary:
GH3.TRE-Luc cells were dispensed at 1500 cells/4 uL/well into 1536-well white solid bottom plates using a Multidrop Combi dispenser (Thermo Fisher Scientific Inc., Waltham, MA). After the assay plates were incubated at 37 C for 4 hours, 23 nL of library compound or DMSO controls was transferred to the assay plates by a pintool station (Kalypsys, San Diego, CA), followed by addition of 1 ul of T3 (1 nM, final concentration in the wells) to stimulate TR transactivation. The assay plates were incubated at 37 C for 23.5 h, and then 1 uL of CellTiter-Fluor reagent (Promega, Madision, WI) of measuring cytotoxicity was added to each well using a Bioraptr Flying Reagent Dispenser (FRD) workstation (Beckman Coulter, Indianapolis, IN, USA). The plates were incubated at 37C and 5% CO2 for additional 30 min, and fluorescence intensity was measured by a ViewLux plate reader (PerkinElmer, Shelton, CT).
For orientation: qHTS replaces the single test concentration by a dilution series.
As to `O=C(C(Cl)(Cl)Cl)C(Cl)(Cl)Cl`, the Potency entry is “inactive”.
Turning to `CCCCCCCCCCOC(=O)c1ccccc1C(=O)OCCCCCCCCCC`, the Potency entry was “inactive”.
In the case of `O=NN1CCNCC1` it was “inactive”.
The same measure for `COCC(C)N(C(=O)CCl)c1c(C)csc1C` (stereo not given): “inactive”; for `O=C1NCN(c2ccccc2)C12CCN(CCCOc1ccc(F)cc1)CC2`: 13.3 µM (active).
In the case of `Cc1ccc(N)cc1C` it was “inactive”.
In the case of `O=C1C(=O)c2cccc3cccc1c23`, the Potency result is “inactive”.
On to `Oc1ccc(Cl)c(Cl)c1Cl`, for which the Potency result was “inactive”.
In the case of `C=CCC1([C@H](C)CCC)C(=O)NC(=O)NC1=O` it was “inactive”.
The same measure for `O=C(CCl)c1ccc(Cl)cc1Cl`: 1.33 µM (active) and 4.33 µM (active) and inactive; for `CC(C)(CCl)C(=O)Cl`: “inactive”.
On to `IC(I)=C(I)I`, for which the Potency is 7.7 µM (active).
The same measure for `O=S(=O)(Cl)c1ccccc1`: “inactive”; for `C=CCCl`: “inactive”.
In the case of `O=C(O)c1ccccc1C(=O)Nc1cccc2ccccc12` it was “inactive”.
In the case of `O=C(NC(=O)c1c(F)cccc1F)Nc1cc(Cl)c(Oc2ncc(C(F)(F)F)cc2Cl)c(Cl)c1` it was 58.5 µM (active).
Take `COc1cc(Cl)c(OC)cc1Cl`: the Potency result is “inactive”.
In the case of `CCCCNP(N)(N)=S` it was “inactive”; in that of `ClCC(Br)CBr` (stereo not given), “inactive”; in that of `O=C=Nc1ccc(Cl)cc1`, “inactive”.
The same measure for `N#Cc1ccc(Cl)cc1`: “inactive”.
The same measure for `C=CCN1CC[C@]23c4c5ccc(O)c4O[C@H]2C(=O)CC[C@@]3(O)[C@H]1C5`: “inactive”; for `CCOS(C)(=O)=O`: “inactive”; for `CCCCOC(=O)c1ccccc1C(=O)OCc1ccccc1`: “inactive”.
Regarding `OC(c1ccc(Cl)cc1)(c1ccc(Cl)cc1)c1cccnc1`, the Potency is 61.1 µM (active).
The same measure for `N#C/C(N)=C(/N)C#N`: “inactive”; for `CN1C(=O)NC(=O)C(C)(C2=CCCCC2)C1=O` (stereo not given): “inactive”; for `C=CC(C)=O`: “inactive”.
In the case of `ClCc1ccccc1` it was “inactive”; in that of `C=COC(C)=O`, “inactive”.
Take `O=C(Nc1ccccc1)Nc1cnns1`: the Potency result is “inactive”.
The same measure for `CC(C)(Cl)[N+](=O)[O-]`: “inactive”.
In the case of `Cc1ccccc1C(=O)Nc1cccc(OC(C)C)c1` it was “inactive”.
In the case of `CNC(C)Cc1ccccc1OC` (stereo not given) it was “inactive”; in that of `Clc1cccc(SC2CCNCC2)n1`, “inactive”.
Take `CC(C)=CCOc1c2occc2cc2ccc(=O)oc12`: the Potency result was “inactive”.
The same measure for `COc1nn(C(=O)NS(=O)(=O)c2ccccc2OC(F)(F)F)c(=O)n1C`: “inactive”; for `O=C1CN=C(c2ccccc2)c2cc(Cl)ccc2N1CC1CC1`: “inactive”; for `CC(Cl)Cl`: “inactive”.
In the case of `CCOC(=O)[C@]1(c2ccccc2)Oc2ccccc2[C@@H]1N` it was 68.6 µM (active).
